Here are results for four compounds from PubChem BioAssay.

Test [1] in a line: compounds binding Alexa647 anti-His antibody – biochemical, small-molecule microarray, 635 nm fluorescence, artefact control for SMM control protein annotation, primary screen (AID 1128).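 Also: score merges feature fluorescence with signal-to-noise for each printed compound spot.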 The conditions noted are these: higher = more signal.
For test [2], the system named is Human papillomavirus type 1a E7 protein (residues 1-88). In words: HPV1a E7 small-molecule binders, primary screen, biochemical, small-molecule microarray, residues 1-88, 635 nm (AID 1129). The conditions noted are these: small-molecule microarray binding, fluorescence 635 nm; higher = more signal.
The target of test [3] is Focal adhesion kinase 1 (Homo sapiens) (UniProt Q05397). In words: PTK2 protein binding on printed compound slides – biochemical, small-molecule microarray, 635/667 nm fluorescence, BSA, DTT, primary screen (AID 1130).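 Also: composite of spot emission at 667 nm and signal to noise over triplicate slides.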 The settings on record: 635 nm fluorescence, higher = more signal.
The subject of test [4] is Fibrinogen (Alexa647-labelled). Kind of test: Alexa647-fibrinogen binding to printed small molecules – biochemical, small-molecule microarray, 635/667 nm fluorescence, artefact control for SMM control-protein annotation, profiling panel (AID 1131).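 Also: z-score merges 667 nm fluorescence with per-spot signal-to-noise over triplicate slides.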 The conditions noted are these: fibrinogen-A647 binding fluorescence, higher = more signal.
Test [5] deals with Follistatin (Homo sapiens) (UniProt P19883). In words: FST protein binding to printed compounds – biochemical, small-molecule microarray, 635/667 nm fluorescence, primary screen (AID 1132). The settings on record: 635 nm fluorescence, higher = more signal.
Test [6] concerns the target Fibroblast growth factor 2 (Homo sapiens) (UniProt P09038). In words: basic fibroblast growth factor binding to printed compounds – biochemical, small-molecule microarray, 635/667 nm fluorescence, primary screen (AID 1133). The conditions noted are these: FGF2, fluorescence 635/667, higher = more signal.
A short description of test [7]: JC-1 mitochondrial potential readout, lung cancer cells – cell-based, A549, JC-1 fluorescence, basal, 24 h, 100 nL, profiling panel (AID 1138).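 Also: A549 lung adenocarcinoma cells under basal conditions with no added stimulus; test concentration not given here.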 The conditions noted are these: higher = more signal.
Another test deals with Lefty1. Kind of test: Lefty1 protein binding to printed compounds – biochemical, small-molecule microarray, 635/667 nm fluorescence, primary screen (AID 1139). The conditions noted are these: fluorescence 635/667, higher = more signal.
Test [8] deals with wheat germ agglutinin (Triticum aestivum), Alexa647-labelled. Kind of test: Alexa647-WGA lectin binding to printed small molecules – biochemical, small-molecule microarray, 635/667 nm fluorescence, artefact control for SMM control-protein annotation, profiling panel (AID 1140).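 Also: score merges 667 nm feature emission with signal to noise over triplicate slides.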 The conditions noted are these: WGA-A647 binding, 635 nm fluorescence, higher = more signal.
The target in test [9] is Luciferin 4-monooxygenase (Photinus pyralis) (UniProt P08659). In words: inhibition of purified Photinus pyralis luciferase – biochemical, luminescence, purified enzyme, 2006 set, primary screen (AID 1141).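 Also: cell-free assay with purified firefly luciferase at 100 ng per well in PBS; test concentration not given here.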 The conditions noted are these: purified firefly luciferase, SteadyGlo luminescence, 30 min; higher = more signal, called active from +8 up or from −8 down.
The test system of test [10] is Wnt5a (protein binding on small-molecule microarray). In words: small molecules binding Wnt5a protein – biophysical, small-molecule microarray, 635/667 nm fluorescence, primary screen (AID 1142).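 Also: fluorescence read at 667 nm with signal to noise per printed feature.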 The settings on record: 635 nm fluorescence, higher = more signal.
The nature of test [11]: ATP-based viability of Huh7 replicon cells – cell-based, CellTiter-Glo luminescence, basal, 48 h, cytotoxicity control for HCV replication inhibitor project, primary screen (AID 1143).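 Also: Huh7 hepatoma cells carrying a hepatitis C replication reporter with no stimulus; test concentration not given here.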 The conditions noted are these: higher = more signal, called active from +8 up or from −8 down.
Test [12] is described as follows: Pseudomonas biofilm growth suppression – PAO1 strain, BacTiter-Glo luminescence, LB-PBS, primary screen (AID 1144). The settings on record: P. aeruginosa PAO1 biofilm, 12 h, higher = more signal.
Test [13] is described as follows: basal CRE-LacZ reporter activity in PC12 – cell-based, unstimulated, primary screen (AID 1145). The conditions noted are these: no forskolin, luminescence, 4.5 h, higher = more signal, called active from +8 up or from −8 down.
Test [14] is described as follows: forskolin-driven CRE-LacZ activity in PC12 – cell-based, CRE-LacZ reporter, forskolin-stimulated, primary screen (AID 1146).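 Also: PC12 cells with 6xCRE LacZ reporter stimulated by forskolin 10 µM; beta-galactosidase reporter signal reflecting CREB driven transcription.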 The conditions noted are these: luminescence, 4.5 h, higher = more signal, called active from +8 up or from −8 down.
Test [15] addresses Streptavidin (Streptomyces avidinii) (UniProt P22629). Kind of test: compounds binding control protein streptavidin – biophysical, small-molecule microarray, 635/667 nm fluorescence, artefact control for SMM compound annotation, primary screen (AID 1147).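 Also: signal reflects streptavidin binding to arrayed compounds as a control protein.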 The conditions noted are these: higher = more signal.
The nature of test [16]: probe aInhba binding on compound microarray – biochemical, small-molecule microarray, 635/667 nm fluorescence, primary screen (AID 1148).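 Also: score merges 667nm spot fluorescence with signal-to-noise for antibody binding to printed compounds.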 The conditions noted are these: higher = more signal.
The target in test [17] is Torsin-1A (Homo sapiens) (UniProt O14656). Kind of test: TOR1A wild-type binding on microarray – cell lysate, small-molecule microarray, lysate, 635/667 nm, primary screen (AID 1149). The settings on record: COS7 hTOR1A-WT lysate, 635 nm fluorescence, higher = more signal.
The target is the same in test [18]. In words: torsin A mutant lysate binding on microarrays – cell lysate, small-molecule microarray, COS7 lysate, 635/667 nm fluorescence, primary screen (AID 1150).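 Also: score pools 667 nm emission and signal to noise measuring lysate protein binding.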 The conditions noted are these: COS7 hTOR1A mutant lysate, 635 nm fluorescence, higher = more signal.
For test [19], the system named is Sonic hedgehog protein (Shh). In words: Sonic hedgehog microarray binding compounds – biochemical, small-molecule microarray, 635/667 nm fluorescence, primary screen (AID 1151).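 Also: Shh protein binding to compounds spotted on small-molecule microarray slides; score combines spot fluorescence intensity with signal-to-noise across triplicate slides.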 The settings on record: 635 nm fluorescence, higher = more signal.

Several values for one entry are separate records, joined by “and”; a condition that tells them apart may be missing. Identical values can stand only once. Activity calls are given as the source filed them. Unless noted, no rule for the calls is given here.

Fibroblast growth factor 2 (Homo sapiens), sequence (P09038 whole entry, looked up): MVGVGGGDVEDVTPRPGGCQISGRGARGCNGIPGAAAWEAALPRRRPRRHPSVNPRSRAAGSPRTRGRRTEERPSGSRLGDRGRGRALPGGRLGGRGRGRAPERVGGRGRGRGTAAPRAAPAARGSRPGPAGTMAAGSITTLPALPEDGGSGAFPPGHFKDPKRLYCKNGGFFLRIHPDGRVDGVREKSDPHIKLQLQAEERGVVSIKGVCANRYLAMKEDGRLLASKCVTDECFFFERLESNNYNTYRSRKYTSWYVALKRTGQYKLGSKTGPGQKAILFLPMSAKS
Torsin-1A (Homo sapiens), sequence (O14656 whole entry, looked up): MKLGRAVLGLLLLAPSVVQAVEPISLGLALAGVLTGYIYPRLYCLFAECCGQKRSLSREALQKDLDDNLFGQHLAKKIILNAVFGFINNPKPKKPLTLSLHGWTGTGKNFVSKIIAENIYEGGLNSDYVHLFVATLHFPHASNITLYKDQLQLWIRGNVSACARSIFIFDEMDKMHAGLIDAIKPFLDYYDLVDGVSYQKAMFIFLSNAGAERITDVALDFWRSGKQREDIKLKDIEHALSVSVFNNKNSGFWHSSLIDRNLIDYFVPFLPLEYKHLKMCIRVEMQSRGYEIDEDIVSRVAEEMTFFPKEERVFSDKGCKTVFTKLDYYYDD
Streptavidin (Streptomyces avidinii), sequence (P22629 whole entry, looked up): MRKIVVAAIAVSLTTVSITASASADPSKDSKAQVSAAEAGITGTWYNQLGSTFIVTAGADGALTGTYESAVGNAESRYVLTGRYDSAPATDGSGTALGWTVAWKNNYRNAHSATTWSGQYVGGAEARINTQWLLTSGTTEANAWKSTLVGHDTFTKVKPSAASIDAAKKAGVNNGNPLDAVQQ
Focal adhesion kinase 1 (Homo sapiens), sequence (Q05397 whole entry, looked up): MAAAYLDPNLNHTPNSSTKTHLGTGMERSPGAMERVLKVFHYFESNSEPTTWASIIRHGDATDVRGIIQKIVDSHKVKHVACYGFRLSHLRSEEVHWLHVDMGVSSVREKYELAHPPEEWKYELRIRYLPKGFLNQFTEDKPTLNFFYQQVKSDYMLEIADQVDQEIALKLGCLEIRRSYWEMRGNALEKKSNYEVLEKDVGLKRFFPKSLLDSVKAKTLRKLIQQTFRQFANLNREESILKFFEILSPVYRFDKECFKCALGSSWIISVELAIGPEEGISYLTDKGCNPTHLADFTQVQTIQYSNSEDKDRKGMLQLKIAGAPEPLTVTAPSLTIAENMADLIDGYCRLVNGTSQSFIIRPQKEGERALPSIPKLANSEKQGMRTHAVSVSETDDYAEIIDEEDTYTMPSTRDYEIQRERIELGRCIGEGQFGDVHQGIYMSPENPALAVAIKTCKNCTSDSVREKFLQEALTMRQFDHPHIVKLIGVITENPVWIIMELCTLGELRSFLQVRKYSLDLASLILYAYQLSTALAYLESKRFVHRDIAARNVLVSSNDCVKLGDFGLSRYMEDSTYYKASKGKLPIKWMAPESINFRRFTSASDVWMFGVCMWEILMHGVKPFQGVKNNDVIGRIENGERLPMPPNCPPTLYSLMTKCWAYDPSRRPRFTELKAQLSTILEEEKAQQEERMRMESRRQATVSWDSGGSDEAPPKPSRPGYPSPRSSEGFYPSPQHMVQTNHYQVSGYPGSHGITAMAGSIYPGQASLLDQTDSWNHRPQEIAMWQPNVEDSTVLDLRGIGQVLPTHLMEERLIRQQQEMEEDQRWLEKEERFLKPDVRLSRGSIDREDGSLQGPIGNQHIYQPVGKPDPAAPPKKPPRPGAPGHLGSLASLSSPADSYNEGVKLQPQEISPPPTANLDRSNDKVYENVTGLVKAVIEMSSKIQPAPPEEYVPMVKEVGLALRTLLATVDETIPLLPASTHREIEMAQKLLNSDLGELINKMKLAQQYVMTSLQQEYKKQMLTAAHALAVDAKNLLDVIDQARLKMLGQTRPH
Follistatin (Homo sapiens), sequence (P19883 whole entry, looked up): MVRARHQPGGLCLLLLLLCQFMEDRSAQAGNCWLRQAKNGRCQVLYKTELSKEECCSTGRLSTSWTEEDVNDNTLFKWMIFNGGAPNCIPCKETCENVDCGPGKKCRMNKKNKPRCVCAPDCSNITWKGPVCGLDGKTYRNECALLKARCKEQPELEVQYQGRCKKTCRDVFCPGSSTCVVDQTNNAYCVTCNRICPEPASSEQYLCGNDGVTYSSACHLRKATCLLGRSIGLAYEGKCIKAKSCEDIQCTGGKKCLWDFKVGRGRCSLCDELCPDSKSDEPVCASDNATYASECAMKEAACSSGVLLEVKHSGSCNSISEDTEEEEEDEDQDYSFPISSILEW
Luciferin 4-monooxygenase (Photinus pyralis), sequence (P08659 whole entry, looked up): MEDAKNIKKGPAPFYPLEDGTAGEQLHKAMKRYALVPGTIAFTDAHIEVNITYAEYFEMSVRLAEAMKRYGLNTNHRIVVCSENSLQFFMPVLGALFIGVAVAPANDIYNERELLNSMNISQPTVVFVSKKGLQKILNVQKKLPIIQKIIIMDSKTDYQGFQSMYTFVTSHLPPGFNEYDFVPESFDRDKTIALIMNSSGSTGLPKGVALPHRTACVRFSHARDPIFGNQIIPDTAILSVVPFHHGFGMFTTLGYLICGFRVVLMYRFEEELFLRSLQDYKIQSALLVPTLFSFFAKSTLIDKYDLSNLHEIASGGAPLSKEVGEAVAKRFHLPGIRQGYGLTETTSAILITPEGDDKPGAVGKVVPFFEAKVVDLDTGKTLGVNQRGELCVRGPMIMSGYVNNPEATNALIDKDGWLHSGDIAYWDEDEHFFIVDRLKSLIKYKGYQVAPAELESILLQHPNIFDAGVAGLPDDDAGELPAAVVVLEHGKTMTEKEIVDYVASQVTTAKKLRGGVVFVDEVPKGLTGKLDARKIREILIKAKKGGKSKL

On to `C#CCCCON=C1C[C@@H](O)[C@@H](O)[C@@H]2[C@@H]3C(=O)N(C4CCCCC4)C(=O)[C@@H]3CC[C@H]12`, for which the composite z-score in [1] is 1.31; in test [2] it was 1.1; in test [3], 0.498; in test [4] it was 0.962; in test [5], -0.0195; in test [6], 0.0951. Moreover, the composite z-score in the test on Lefty1 is 0.112; in [8], 0.698; in [10], -0.176; in test [15] it was 1.03; in test [16], -0.101; with Torsin-1A (Homo sapiens) [17], 1.06. The composite z-score was 0.0924 with Torsin-1A (Homo sapiens) [18] and -0.105 in test [19]. For the same compound, the z-score is 0.83 in [7]; -1.01 (inactive) in test [9]; -0.379 (inactive) in [11]; 0.353 (inactive) in [12]; -0.474 (inactive) in test [13]; -0.236 (inactive) in test [14].

With `CC(C)=NOCc1ccc(-c2cn([C@@H]3COC[C@H]3O)nn2)cc1`, the composite z-score in test [1] was 1.03; in test [2], 0.245; in test [3], -0.115; in test [4] it was -0.4; in test [5], 0.218; in test [6], 0.299. For the same compound, the composite z-score in the test with Lefty1 was 0.402; in test [8], -0.132; in [10] it was 0.184; in [15], 0.562; in [16], -0.128; with Torsin-1A (Homo sapiens) [17], 0.538. Also, the figures for the composite z-score (in the test with Torsin-1A (Homo sapiens) [18]; in test [19]) were 0.162 and 0.169, respectively. Further, the z-score in test [7] was 0.11; in test [9], -1.12 (inactive); in [11], 0.164 (inactive); in [12] it was 1.08 (inactive); in test [13], 1.47 (inactive); in [14] it was 0.607 (inactive).

Regarding `CO[C@H]1COC(=O)CC=C[C@H](C)[C@H](OC)COC(=O)[C@@H](C)COC(=O)CC=C[C@@H]1C`, the composite z-score was 0.155 and -0.15 in test [1]; 0.151 and -0.833 in test [2]; 0.445 and -0.105 in [3]; -0.77 and -1.28 in test [4]; 1.13 and 0.8 in test [5]; 0.651 and 0.402 in [6]. Also, the composite z-score in the test on Lefty1 is 0.914 and 0.398; in [8], -0.464 and -0.424; in test [10], -0.051 and -0.105; in [15], -0.313 and 0.0956; in test [16] it was -0.195 and -0.224; with Torsin-1A (Homo sapiens) [17] it was 0.636 and 0.802. For the same compound, the composite z-score is 0.269 and 1.17 in the test with Torsin-1A (Homo sapiens) [18]; 1.08 and 1.09 in test [19]. Further, the z-score in [7] is 0.597 and 1.4; in test [9], -0.882 (inactive) and -1.16 (inactive); in [11] it was 1.08 (inactive) and -0.441 (inactive); in test [12] it was -0.186 (inactive) and 0.0947 (inactive); in [13], -0.116 (inactive) and -1.19 (inactive); in test [14], -0.689 (inactive) and -0.777 (inactive).

`C[N+](C)(C)CCCCCCNC(=O)[C@H]1C[C@H]2C(=O)N[C@@H](CCCC[N+](C)(C)C)C(=O)N2[C@H]1c1ccc(O)cc1`: the composite z-score is -0.389 and 0.368 in [1]; -0.558 and -0.643 in test [2]; -0.391 and -0.0304 in test [3]; -0.112 and -0.705 in [4]; 1.13 and 1.16 in test [5]; 1.52 and 0.18 in test [6]. The composite z-score in the test with Lefty1 was 1.56 and 0.452; in test [8], 0.618 and -0.277; in [10], 0.0916 and 0.169; in test [15] it was -0.52 and -0.486; in test [16], -0.131 and -0.0313; with Torsin-1A (Homo sapiens) [17] it was -0.0883 and -0.172. In addition, the composite z-score was 0.0293 and -0.103 with Torsin-1A (Homo sapiens) [18]; 1.14 and 1.93 in test [19]. For the same compound, the z-score in [7] was -1.08 and -0.207; in test [9] it was 1.03 (inactive) and 0.485 (inactive); in test [11], -2.26 (inactive) and 0.0462 (inactive); in test [12] it was -0.978 (inactive) and -0.491 (inactive); in test [13] it was -1.22 (inactive) and 0.423 (inactive); in [14] it was 0.188 (inactive) and -0.798 (inactive).
